The values below come from PubChem BioAssay (Tox21).

“And” between values parts separate entries of the source, which are not always exact repeats. Equal values may be shown once. Records with an inconclusive call do not appear. Some compounds were tested as several samples or in several runs, with calls that do not always agree. The source made the active and inactive calls. Unless noted, calls come from the whole dose curve; as a rule, active = well fitted curve in the direction sought with a large enough effect in the repeat runs; inconclusive = weak or mixed curves; inactive = no such curve, though single readings can be large; an effect the other way counts as inactive or inconclusive.

Test [1] in a line: qHTS assay to identify small molecule antagonists of the glucocorticoid receptor (GR) signaling pathway - cell viability counter screen (AID 720693). Note: nearly all actives have a fitted effect of over 55% in size. Note: potency is the fitted concentration of half-maximal effect.
The nature of test [2]: qHTS assay for identifying genotoxic compounds that show differential cytotoxicity against isogenic chicken DT40 cell lines with known DNA damage response pathways - wild type cell line (AID 743012). Note: nearly all actives have a fitted effect of over 60% in size. Note: potency is the fitted concentration of half-maximal effect. In short, it runs like this:
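Endpoint: CellTiter-Glo luminescence, 30 min RT. Cells: wild type DT40, 300/well. Exposure: compounds in DMSO, 40 h, 37 C/5% CO2, after ~0.5 h pre-incubation.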

Test [3] can be described thus: qHTS assay for identifying genotoxic compounds that show differential cytotoxicity against isogenic chicken DT40 cell lines with known DNA damage response pathways - Rev3 mutant cell line (AID 743014). Note: nearly all actives have a fitted effect of over 55% in size. Note: potency is the fitted concentration of half-maximal effect. For orientation: In qHTS, concentration-response curves come from the screen itself.
Test [4] in a line: qHTS assay for identifying genotoxic compounds that show differential cytotoxicity against isogenic chicken DT40 cell lines with known DNA damage response pathways - Rad54/Ku70 mutant cell line (AID 743015). Note: nearly all actives have a fitted effect of over 60% in size. Note: potency is the fitted concentration of half-maximal effect.
Test [5] can be described thus: qHTS assay to identify small molecule antagonists of the androgen receptor (AR) signaling pathway - cell viability counter screen (AID 743033; note: nearly all actives have a fitted effect of over 45% in size; note: potency is the fitted concentration of half-maximal effect).
Test [6] is described as follows: qHTS assay to identify small molecule antagonists of the androgen receptor (AR) signaling pathway using the MDA cell line - cell viability counter screen (AID 743041; note: nearly all actives have a fitted effect of over 45% in size; note: potency is the fitted concentration of half-maximal effect). In short, it runs like this: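 Compound exposure lasted 16 h at 37C in MDA-kb2 AR-luc cells stimulated with R1881. Protease-based CellTiter-Fluor reagent was applied for the final 30 min and fluorescence measured.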

A short description of test [7]: qHTS assay to identify small molecule antagonists of the thyroid receptor (TR) signaling pathway - cell viability counter screen (AID 743064). Note: nearly all actives have a fitted effect of over 50% in size. Note: potency is the fitted concentration of half-maximal effect. In short, it runs like this:
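In-well cytotoxicity read by CellTiter-Fluor (30 min, 37 C) following 23.5 h exposure of GH3 cells bearing a TRE-luciferase sensor. Compounds were added alongside 1 nM (final) T3 to drive TR transactivation.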

Test [8] concerns thyroid hormone receptor (rat, GH3 cells). The test can be described thus: qHTS assay to identify small molecule agonists of the thyroid receptor (TR) signaling pathway (AID 743066; calls by dose curve).
Test [9] in a line: qHTS assay to identify small molecule antagonists of the estrogen receptor alpha (ER-alpha) signaling pathway - cell viability counter screen (AID 743074; calls by dose curve; note: nearly all actives have a fitted effect of over 45% in size; note: potency is the fitted concentration of half-maximal effect).
Test [10] is described as follows: qHTS assay to identify small molecule antagonists of the estrogen receptor alpha (ER-alpha) signaling pathway using the BG1 cell line - cell viability counter screen (AID 743081).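 Note: compound given together with 17beta-estradiol as the ER stimulus; nearly all actives have a fitted effect of over 45% in size.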 Note: potency is the fitted concentration of half-maximal effect.
The target of test [11] is Aromatase (Homo sapiens) (UniProt P11511). The test can be described thus: qHTS assay to identify aromatase inhibitors (AID 743083). Note: nearly all actives have a fitted effect of over 55% in size. Note: potency is the fitted concentration of half-maximal effect.
Aromatase (Homo sapiens), sequence (P11511 whole entry, looked up): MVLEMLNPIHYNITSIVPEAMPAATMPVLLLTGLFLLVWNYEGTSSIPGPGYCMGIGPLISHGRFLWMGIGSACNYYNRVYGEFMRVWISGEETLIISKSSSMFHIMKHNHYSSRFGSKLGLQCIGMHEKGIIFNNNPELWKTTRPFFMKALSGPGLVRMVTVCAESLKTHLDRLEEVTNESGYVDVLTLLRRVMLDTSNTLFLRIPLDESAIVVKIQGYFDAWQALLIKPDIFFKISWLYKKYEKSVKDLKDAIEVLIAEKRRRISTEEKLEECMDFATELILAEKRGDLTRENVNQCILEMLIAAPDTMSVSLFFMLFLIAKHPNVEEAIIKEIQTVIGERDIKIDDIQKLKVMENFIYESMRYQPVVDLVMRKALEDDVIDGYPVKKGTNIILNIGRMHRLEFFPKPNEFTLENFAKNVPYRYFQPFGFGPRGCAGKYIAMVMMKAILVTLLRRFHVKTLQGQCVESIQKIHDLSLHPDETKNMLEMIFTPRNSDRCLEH
A short description of test [12]: qHTS assay to identify aromatase inhibitors - cell viability counter screen (AID 743084).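 Note: cells stimulated with testosterone during compound exposure; nearly all actives have a fitted effect of over 55% in size.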 Note: potency is the fitted concentration of half-maximal effect.
Test [13] concerns the target Estrogen receptor (Homo sapiens) (UniProt P03372). Nature of the test: qHTS assay to identify small molecule antagonists of the estrogen receptor alpha (ER-alpha) signaling pathway (AID 743069; active = well fitted curve in the direction sought with a large enough effect in the signal ratio in the repeat runs, not every such curve was filed as active; the % refers to the signal ratio; note: potency is the fitted concentration of half-maximal effect). The gist of the method:
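In this cell-based reporter format, GripTite HEK293 cells harbouring ER-alpha-UAS-bla were grown overnight with 2% charcoal-stripped FBS, dosed with DMSO-dissolved compounds, then challenged with 17beta-estradiol. After 18 hr at 37C, beta-lactamase activity was detected by FRET fluorescence.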

For test [14] the target is unchanged. The test can be described thus: qHTS assay to identify small molecule agonists of the estrogen receptor alpha (ER-alpha) signaling pathway (AID 743075; calls by dose curve).
In test [15] the target is Androgen receptor (Homo sapiens) (UniProt P10275). The test can be described thus: qHTS assay to identify small molecule agonists of the androgen receptor (AR) signaling pathway using the MDA cell line (AID 743040; note: nearly all actives have a fitted effect of over 20% in size; note: potency is the fitted concentration of half-maximal effect). In short, it runs like this: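 Testing was done with the MDA-kb2 AR-luc line, a human breast carcinoma stably transfected with MMTV-luciferase containing AR and GR response elements. Cells were exposed 16 h at 37C before ONE-Glo luminescence detection.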
Androgen receptor (Homo sapiens), sequence (P10275 whole entry, looked up): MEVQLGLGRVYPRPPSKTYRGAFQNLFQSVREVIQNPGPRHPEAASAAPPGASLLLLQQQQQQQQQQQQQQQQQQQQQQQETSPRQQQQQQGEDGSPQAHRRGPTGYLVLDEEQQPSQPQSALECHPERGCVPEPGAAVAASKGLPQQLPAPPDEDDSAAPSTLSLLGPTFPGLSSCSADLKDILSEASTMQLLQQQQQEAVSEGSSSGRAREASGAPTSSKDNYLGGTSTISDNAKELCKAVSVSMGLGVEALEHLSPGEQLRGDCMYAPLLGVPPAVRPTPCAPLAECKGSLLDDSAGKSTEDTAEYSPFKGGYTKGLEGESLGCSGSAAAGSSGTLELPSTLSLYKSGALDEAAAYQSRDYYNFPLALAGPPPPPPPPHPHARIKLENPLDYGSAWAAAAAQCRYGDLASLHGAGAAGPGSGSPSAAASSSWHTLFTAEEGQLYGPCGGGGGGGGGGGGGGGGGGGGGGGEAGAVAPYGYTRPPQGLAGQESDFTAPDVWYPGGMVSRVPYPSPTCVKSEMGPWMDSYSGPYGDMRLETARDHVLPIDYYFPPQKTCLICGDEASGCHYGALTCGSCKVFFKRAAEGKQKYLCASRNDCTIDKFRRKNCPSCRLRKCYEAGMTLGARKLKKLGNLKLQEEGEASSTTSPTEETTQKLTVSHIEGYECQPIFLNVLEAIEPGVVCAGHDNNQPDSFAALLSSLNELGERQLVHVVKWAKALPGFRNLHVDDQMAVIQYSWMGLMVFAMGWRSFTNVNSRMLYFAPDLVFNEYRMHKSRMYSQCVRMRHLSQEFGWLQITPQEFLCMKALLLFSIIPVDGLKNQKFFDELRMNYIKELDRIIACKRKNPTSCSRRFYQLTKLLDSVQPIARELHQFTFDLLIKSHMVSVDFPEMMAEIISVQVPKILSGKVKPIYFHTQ

For test [16] the target is unchanged. Nature of the test: qHTS assay to identify small molecule antagonists of the androgen receptor (AR) signaling pathway using the MDA cell line (AID 743042; note: nearly all actives have a fitted effect of over 55% in size; note: potency is the fitted concentration of half-maximal effect). In short, it runs like this:
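MDA-kb2 breast carcinoma cells carrying MMTV-luciferase (AR/GR responsive) were co-treated with compounds and the agonist R1881 for 16 h at 37C. Inhibition read as ONE-Glo luminescence; CellTiter-Fluor fluorescence measured in parallel for cytotoxicity.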

Test [17] in a line: qHTS assay to identify small molecule antagonists of the thyroid receptor (TR) signaling pathway (AID 743065). Note: nearly all actives have a fitted effect of over 55% in size. Note: potency is the fitted concentration of half-maximal effect. The gist of the method:
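GH3.TRE-Luc rat pituitary cells (two TREs driving luciferase) were dosed with compound, then stimulated with 1 nM T3 (final) for 23.5 h at 37 C. ONE-Glo luminescence was the read-out, with CellTiter-Fluor fluorescence as the cytotoxicity counter-screen.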

Test [18] concerns the target Estrogen receptor (Homo sapiens) (UniProt P03372). Nature of the test: qHTS assay to identify small molecule agonists of the estrogen receptor alpha (ER-alpha) signaling pathway using the BG1 cell line (AID 743079). Note: nearly all actives have a fitted effect of over 20% in size. Note: potency is the fitted concentration of half-maximal effect.
A short description of test [19]: qHTS assay to identify small molecule antagonists of the estrogen receptor alpha (ER-alpha) signaling pathway using the BG1 cell line (AID 743080; calls by dose curve;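 note: BG1 cells stimulated with 17beta-estradiol alongside compound; nearly all actives have a fitted effect of over 25% in size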; note: potency is the fitted concentration of half-maximal effect). The gist of the method:
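Luminescence from a 4×ERE-luciferase reporter in BG1-Luc-4E2 cells served as read-out. Cells, pre-cultured 5 days in stripped-serum phenol-red-free medium, were exposed to compound with 17beta-estradiol co-stimulation for 21.5 h at 37 C.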

The target in test [20] is Androgen receptor (Homo sapiens) (UniProt P10275). Nature of the test: qHTS assay to identify small molecule agonists of the androgen receptor (AR) signaling pathway (AID 743036; active = well fitted activation curve with a large enough effect in the signal ratio in the repeat runs, with a control signal flat, not every such curve was filed as active; the % refers to the signal ratio; note: potency is the fitted concentration of half-maximal effect). In short, it runs like this: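 Activation was read as beta-lactamase FRET signal from LiveBLAzer B/G substrate, added for 2 h at room temperature. Before that, GeneBLAzer AR-UAS-bla GripTite (HEK293) cells had 16 h compound exposure at 37C.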

Estrogen receptor (Homo sapiens), sequence (P03372 whole entry, looked up): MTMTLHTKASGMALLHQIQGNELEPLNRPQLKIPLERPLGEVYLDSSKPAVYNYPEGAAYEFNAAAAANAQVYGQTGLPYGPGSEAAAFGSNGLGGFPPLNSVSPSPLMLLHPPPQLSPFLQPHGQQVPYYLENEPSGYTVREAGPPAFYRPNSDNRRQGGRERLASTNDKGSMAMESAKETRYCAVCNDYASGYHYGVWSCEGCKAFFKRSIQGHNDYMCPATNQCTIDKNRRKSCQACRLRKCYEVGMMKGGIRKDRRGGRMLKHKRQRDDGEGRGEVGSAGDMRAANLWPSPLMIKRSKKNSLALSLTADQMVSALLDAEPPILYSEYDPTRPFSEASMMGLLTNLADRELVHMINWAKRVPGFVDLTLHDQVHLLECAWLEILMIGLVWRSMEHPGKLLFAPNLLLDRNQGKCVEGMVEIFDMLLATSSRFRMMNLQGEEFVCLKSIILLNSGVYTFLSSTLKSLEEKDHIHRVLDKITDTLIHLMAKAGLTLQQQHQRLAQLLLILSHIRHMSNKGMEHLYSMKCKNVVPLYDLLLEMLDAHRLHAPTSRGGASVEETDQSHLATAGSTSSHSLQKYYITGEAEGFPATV

For the compound `BrC(Br)Br`, the Potency result in test [1], in [2], in [3], in test [4], in test [5] and in test [6] was “inactive” each time. Besides, the Potency result in [7], in test [9], in [10], in test [11] and in test [12] was “inactive” each time. Further, in test [8], the result was inactive.
As for `O=[N+]([O-])c1ccc(Oc2ccc(C(F)(F)F)cc2[N+](=O)[O-])cc1`, the Potency entry in [1], in test [5], in [6], in [7], in [13] and in test [9] was “inactive” in each case. Moreover, the Potency result in test [14], in [10], in [11] and in test [12] was “inactive” in each case. Moreover, the Potency in [2] was 19.3 µM (active); in test [3], 17.2 µM (active); in test [4], 24.3 µM (active). For the same compound, the compound was called inactive in test [8].
Take `O=C(NC(=O)c1c(F)cccc1F)Nc1cc(Cl)c(OC(F)(F)C(F)F)c(Cl)c1`: the Potency result in test [1], in [2], in [3], in [5], in test [15] and in test [6] was “inactive” throughout. In addition, the Potency result in [16], in [7], in [17], in [13], in test [9] and in test [14] was “inactive” throughout. In addition, the Potency entry in test [10], in test [11] and in test [12] was “inactive” each time. The Potency in test [4] is 21.7 µM (active). In test [8], the compound was called inactive.
Turning to `CCCN(CCC)c1c([N+](=O)[O-])cc(S(N)(=O)=O)cc1[N+](=O)[O-]`, the Potency in test [1] is 58.6 µM (active); in [2], 2.06 µM (active); in test [3], 16.9 µM (active); in test [4] it was 22.1 µM (active); in test [5], 20.8 µM (active); in test [6], 51.8 µM (active). For the same compound, the Potency in test [7] is 48.7 µM (active); in [17], 30.6 µM (active); in test [9], 26.2 µM (active); in [11], 33.1 µM (active); in test [12] it was 32.7 µM (active). The compound was called inactive in test [8]. The Potency result in test [14] was “inactive”.
`Cc1cc(C)c(C2=C(OC(=O)CC(C)(C)C)C3(CCCC3)OC2=O)c(C)c1`: the Potency entry in test [1], in test [2], in test [3], in [4], in test [5] and in test [6] was “inactive” in each case. Also, the Potency result in test [7], in test [13], in test [9], in test [14], in [18] and in test [19] was “inactive” each time. Also, the Potency result in [10], in test [11] and in test [12] was “inactive” each time. Also, the outcome in test [8] was inactive.
As for `CC1(C)CN=C(NN=C(/C=C/c2ccc(C(F)(F)F)cc2)/C=C/c2ccc(C(F)(F)F)cc2)NC1`, the Potency in [1] was 24.5 µM (active); in [2], 4.33 µM (active); in [3], 3.86 µM (active); in test [4], 4.33 µM (active); in test [5] it was 21.9 µM (active); in [7] it was 12.2 µM (active). The Potency was 49 µM [cytotoxic] (active) in test [13]; 43.6 µM (active) in test [9]; 3.06 µM (active) in [18]; 61.1 µM (active) in [10]; 8.63 µM (active) in test [11]; 13.7 µM (active) in test [12]. For the same compound, in [15], the Potency entry was “inactive”. Further, the result in [8] was inactive.
With `c1ccc2cc3c(cc2c1)-c1cccc2cccc-3c12`, the Potency entry in test [1], in [2], in test [3], in test [4], in [5] and in [15] was “inactive” each time. In addition, the Potency result in test [6], in [17], in test [9], in [18] and in test [11] was “inactive” throughout. The call in test [8] was inactive. The Potency in test [19] is 269 nM (active).
Consider `COc1cc(N)c(Cl)cc1C(=O)NC1CN2CCC1CC2` (stereo unspecified), for which the Potency entry in test [1], in [2], in test [3], in test [4], in [5] and in test [6] was “inactive” each time. The Potency result in [7], in [9], in test [10], in test [11] and in test [12] was “inactive” throughout. The result in test [8] was inactive.
As for `FC(Cl)(Cl)Cl`, the Potency entry in test [1], in test [2], in test [3], in test [4], in test [5] and in test [6] was “inactive” throughout. Besides, the Potency result in test [16], in [7], in test [17], in [9], in test [10] and in [11] was “inactive” throughout. The Potency entry in [12] was “inactive”. For the same compound, the Potency is 12.3 µM (active) in test [20] and 1.36 µM (active) in [15]. Further, the outcome in test [8] was inactive.
Regarding `C[C@@H]1O[C@@H](O[C@H]2C[C@@H](O)[C@]3(CO)[C@H]4[C@H](O)C[C@]5(C)[C@@H](C6=CC(=O)OC6)CC[C@]5(O)[C@@H]4CC[C@]3(O)C2)[C@H](O)[C@H](O)[C@H]1O`, the Potency in test [1] was 379 nM (active) and 213 nM (active) and 58.5 nM (active); in test [2] it was 2.11 µM (active) and 1.88 µM (active) and 1.3 µM (active); in test [3], 2.11 µM (active) and 1.88 µM (active) and 517 nM (active); in [4], 1.88 µM (active) and 580 nM (active); in test [5], 67.4 nM (active) and 53.5 nM (active) and 11.7 nM (active); in [16], 841 nM (active) and inactive. In addition, the Potency was 0.0425 µM (active) in [9]; 531 nM (active) and 163 nM (active) in [19]. Besides, the Potency result in test [15], in test [6], in test [7], in [17], in test [14] and in test [10] was “inactive” throughout. The Potency entry in [12] is “inactive”. Besides, the outcome in test [8] was inactive.
Consider `N#CCCSCCC#N`, for which the Potency result in test [1], in test [2], in [3], in test [4], in test [5] and in test [15] was “inactive” in each case. In addition, the Potency entry in test [6], in test [16], in test [7], in test [17], in test [13] and in test [9] was “inactive” in each case. Also, the Potency result in [14], in test [19], in test [10], in test [11] and in test [12] was “inactive” each time. In addition, the call in test [8] was inactive.
